From PubChem BioAssay (EPA / NIEHS) come the findings set out here.

The structures appear in SMILES notation. Calls of active or inactive are those of the source. The calls were made as follows: active = hit-call score of the fitted dose curve at least 0.9, where 1 is the maximum; inactive = score below 0.9.

Read-out in the experiment: Interleukin 2 (IL2), IL2 (gene 3558)
Description: BSK_BT_xIL2: BioMAP Diversity Plus: BT Assay for Interleukin 2 (IL2) Biomarker Activity (AID 2284245). As to conditions: primary human B cells with PBMC. As to the method:
BSK_BT is a cell-based, multiplexed-readout assay that uses B cell and peripheral blood mononuclear cells, a human vascular primary cell co-culture, with measurements taken at 24 hours after chemical dosing in a microplate: 96-well plate.BSK_BT_xIL2 is an assay component measured in the BSK_BT assay. It measures secreted IL-2 related to regulation of gene expression using LumineX xMAP technology.Data from the assay component BSK_BT_xIL2 was analyzed at the endpoint, BSK_BT_xIL2, in the positive analysis fitting direction relative to DMSO as the negative control and baseline of activity. Using a type of cytokine quantitation reporter, gain or loss-of-signal activity can be used to understand protein changes. To generalize the intended target to other relatable targets, this assay endpoint is annotated to the 'cytokine' intended target family, where the subfamily is 'interleukins'.
The levels of cell surface (or secreted, indicated by the prefix "s") biomarker endpoints were measured by ELISA. Overt cytotoxicity to cells in confluent adherent cultures (all systems other than the BT system) was assessed by measuring total protein levels using sulforhodamine B (SRB) staining in parallel cultures at the time of biomarker measurements, indicated as SRB endpoints. For proliferation assays for adherent cell types, individual cell types are cultured at sub-confluence and relative cell numbers quantified by SRB staining at time points optimized for each system (48 h: 3C and CASM3C systems; 72 h: BT and HDF3CGF systems; 96 h: SAg system). SRB was performed by staining cells with 0.1% SRB after fixation with 10% TCA and reading wells at 560 nm.Viability and proliferation of PBMC (T cells) was quantified by Alamar Blue reduction for the SAg and BT systems. For PBMC viability (referred to as PBMC Cytotoxicity within the assay endpoint names), cells were plated (75,000/well in a 96-well plate) and then chemical samples added for 1 h before addition of activators, SEB and TSST-1 (20 ng/mL final concentration each). Cells were incubated for 90 h. Then, Alamar Blue (20 uL/well) (Invitrogen, Cat DAL1100) was added for 6 h, and the plates were read with a fluorescence microplate reader at 546/580 nm (excitation/emission). For PBMC proliferation, cells were plated and activated as above but incubated for only 16 h prior to addition of Alamar Blue. Plates were read after 6 h.
Take `ClC(Cl)=C(Cl)C(Cl)=C(Cl)Cl`: the outcome was inactive.

`NC(=S)Nc1ccccc1`: the result was inactive.

`CCOP(=S)(OCC)Oc1ccc(S(C)=O)cc1` (stereo unspecified): the outcome was inactive.

Usually AC50 stands for the concentration giving half of the maximal activity seen. Consider `Nc1ccc(-c2ccc(N)c(Cl)c2)cc1Cl`, for which the AC50 is 32.4 µM (active).

As to `Nc1cccc2ccccc12`, the outcome was inactive.

For `O=C(O)CCC(F)(C(F)(F)F)C(F)(F)F`, the outcome was inactive.

Consider `O=C(OC1CCCCC1)c1ccccc1C(=O)OC1CCCCC1`, for which the AC50 was 30.9 µM (active).

`COP(=S)(OC)Oc1c(Cl)cc(C)cc1Cl`: the outcome was inactive.

As for `COc1cc(OC)nc(NC(=O)NS(=O)(=O)c2ncccc2C(=O)N(C)C)n1`, the outcome was inactive.

As to `CCOC(=O)/C=C(C)/C=C/C[C@@H](C)CCCC(C)C`, the AC50 was 20 µM (active).

As for `CCCCC(CC)CO[N+](=O)[O-]` (stereo unspecified), the result was inactive.

Take `OCc1ccco1`: the result was inactive.

For the compound `CCCCCCCCC(=O)NCc1ccc(O)c(OC)c1`, the outcome was inactive.

Regarding `CC1(C)Cc2cccc(O)c2O1`, the result was inactive.

Consider `O=Cc1cccc(Oc2ccccc2)c1`, for which the outcome was inactive.

As to `CCNc1nc(NC(C)(C)C)nc(SC)n1`, the outcome was inactive.

On to `O=[N+]([O-])c1ccc2c3c(cccc13)CC2`, for which the result was inactive.

For the compound `COP(=S)(OC)Oc1ccc(S(=O)(=O)N(C)C)cc1`, the outcome was inactive.

For `O=C(O)C(F)(F)C(F)(F)C(F)(F)C(F)(F)C(F)(F)C(F)(F)C(F)(F)C(F)(F)C(F)(F)C(F)(F)F`, the outcome was inactive.

As for `CC(C)c1ccc(CO)cc1`, the result was inactive.

In the case of `COC(=O)c1sccc1S(=O)(=O)NC(=O)Nc1nc(C)nc(OC)n1`, the result was inactive.

Turning to `CCOP(=S)(OCC)SCCS(=O)(=O)CC`, the AC50 was 23.9 µM (active).

`COC[C@H](C)N(C(=O)CCl)c1c(C)csc1C`: the result was inactive.

Regarding `CC(C)CCCCCCOC(=O)c1ccccc1C(=O)OCCCCCCC(C)C`, the outcome was inactive.

`Oc1c(I)cc(I)cc1I`: the result was inactive.

With `COP(=S)(OC)Oc1cc(Cl)c(Cl)cc1Cl`, the result was inactive.

For the compound `O=C(O)C(F)(F)C(F)(F)C(F)(F)C(F)(F)C(F)(F)C(F)(F)F`, the result was inactive.

`O=S(=O)(c1ccc(Cl)cc1)c1ccc(Cl)cc1`: the outcome was inactive.

Consider `Oc1ccc(-c2ccccc2)cc1`, for which the result was inactive.

`BrCCBr`: the result was inactive.

Regarding `Nc1ncc([N+](=O)[O-])s1`, the outcome was inactive.

As for `CCSC(C)CC1CC(=O)C(C(CC)=NOC/C=C/Cl)=C(O)C1` (stereo unspecified), the result was inactive.

Regarding `CC(=O)C(Cl)C(=O)N(C)C` (stereo unspecified), the AC50 is 34.4 µM (active).

For `ClC1=C(Cl)[C@]2(Cl)[C@H]3[C@H]([C@H]4C=C[C@H]3C4)[C@@]1(Cl)C2(Cl)Cl`, the result was inactive.

`COP(=S)(OC)Oc1ccc(Sc2ccc(OP(=S)(OC)OC)cc2)cc1`: the outcome was inactive.

Consider `C(=NC1CCCCC1)=NC1CCCCC1`, for which the AC50 is 10.7 µM (active).
